# In PubChem BioAssay AID1508600 (Functional Genomics Laboratory (NCATS/FGL), 2020):
# The whole screen tested about 53,000 sequences, of which about 3,700 (7%) were called active.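 Rule for the calls: active = gene knockdowns whose robust z-score for IL-1 alpha signal is at least 2 or at most -2, so actives lie on both sides; inactive = the rest.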 Shown is part of a subset that was picked to be rich in actives.
# Experiment: Components of the Cytosolic LPS Sensing Pathway: Gene Identification via Genome-wide siRNA Screen;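 note: robust z of the log signal after scaling to non-targeting control siRNA wells of the plate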
# Conditions: RAW264.7 macrophages, IL-1a HTRF, actives lie on both sides, screened at 100 nM (by protocol), cells primed 5 h with Pam3CSK4 first
# Summary of the method: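 Cells (RAW264.7, 1×10^4 per well) were transfected with siRNA at 100 nM and cultured 48h at 37 degrees C. Pam3CSK4 was added for 5 hours; LipidA transfection followed for 24 hour. IL-1a was then measured by HTRF.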
row,Sequence,z-score
1,GGUUCAAGGUGAAGACUCCTT against Reg3b,0.793 (inactive)
2,CCGUGGGAUUUAAGAUAUCTT against Rab34,-0.931 (inactive)
3,CCUAUUAUAGGACAAAGUATT against Efhc2,-0.54 (inactive)
4,GCCCUGUACCUUUUAGCUUTT against Olfr704,-0.306 (inactive)
5,GGUGGUUAGAUCUUACGCUTT against Tmem184a,4.37 (active)
6,GGGUUGAAGUUUGUCGAAATT against Nlgn1,0.496 (inactive)
7,GCACUUUCAUGGAUAUAAGTT against Rab22a,-0.366 (inactive)
8,CCAAAACAUUAACCUGAAGTT against Pla2g6,-2.34 (active)
9,GGUCCAUGGGUAAGAGGAUTT against Vmn1r43,1.2 (inactive)
10,GCUGGCCAAACUUGACAGUTT against Wwc1,2.05 (active)
11,CGUACAAAGGUAGUAUACCTT against Pi4k2a,1.1 (inactive)
12,GGUGCUCAAUAAAUGUAAATT against Cd151,-1.26 (inactive)
13,GGGAAGAUCUUCAGGAAAATT against Cbr3,1.1 (inactive)
14,GGGAUUGAGAUCCUCAUACTT against Olfr1179,0.125 (inactive)
15,GGGCUUACCGUAUAACUUUTT against Nptn,1.4 (inactive)
16,GGAAGAAUCCACUUUGAACTT against Chil4,0.048 (inactive)
17,GGAAGACAAUAAGAAGUGGTT against Niban2,-0.576 (inactive)
18,CCCUUAAAGGGUAGCAUUUTT against Ncan,0.837 (inactive)
19,GGACCAUGUUAGAGCAUGCTT against Traf2,-2.36 (active)
20,GGGAUCCUUAAUAUUUUGATT against Dazap2,1.66 (inactive)
21,GCCGUCUACCCUGAUAACATT against Cp,0.67 (inactive)
22,GCACCGAGUGGAAUAAUCATT against Lrp12,3.44 (active)
23,GGAAUGCUGAAGUAAAAAATT against Olfr1259,-0.808 (inactive)

row,Sequence,z-score
1,GGAGUGAUCAUCUAUAAUUTT against Rnf133,2.12 (active)
2,GGAACUGGAUCCUAGGAUATT against Sh3bp5l,-1.35 (inactive)
3,GGCGUGAUAGCUGGACUUATT against Eola1,0.439 (inactive)
4,GGCACAGAAUAUCCACCACTT against Olfr283,-1.01 (inactive)
5,GCCCAUUAUGAAACUGAAGTT against Nfatc3,1.45 (inactive)
6,GCUAAUGAUACAGAAGUUGTT against Snrpb2,0.661 (inactive)
7,GGAGCGAUCUGAAAAUUUGTT against Rasip1,-0.365 (inactive)
8,UAGGAACGCACCCAUACAATT against Fam89b,0.555 (inactive)
9,GUCGCAUCUCCAAAAAUGGTT against Olfr340,-1.46 (inactive)
10,GGUUAACUCCUUUUCUAGATT against Ints13,-0.52 (inactive)
11,GGUUCAGUGCUUUGUGUUCTT against Il2rg,-0.541 (inactive)
12,GGAGCUAGAACUCAAUGAATT against Lingo1,0.65 (inactive)
13,GCCACAACUCCAGAUGCCUTT against Olfr937,-2.64 (active)
14,GCGAUUGGCAGAUUGCUACTT against Tmem47,1.01 (inactive)
15,GCCUUUCCACCGAUGAAAUTT against Dpyd,-0.473 (inactive)
16,GGUUUCAUUUGGAUUUGCATT against Glyr1,0.491 (inactive)
17,GCAAAAGGAAACGAUCUCATT against Fbxo43,-0.302 (inactive)
18,GGCAGAACCCUUUGAUGACTT against Fos,-0.0931 (inactive)
19,GGCUUUGUAGAAAAUUCAUTT against Polr2a,-2.15 (active)
20,GGUGAAACCCUGAAAGUCCTT against Tmem154,-0.169 (inactive)
21,GCCAUAAAACAGAAUCUCATT against Tmco5b,-0.309 (inactive)
22,GGACCAGGAUAGGACCAAUTT against Avpr2,2.33 (active)
23,GUACCUGAAUUGCUACCGATT against Ly6g5c,0.8 (inactive)

row,Sequence,z-score
1,GGUAGAAUGUGUGAUACCCTT against Rogdi,0.205 (inactive)
2,GGACUUCUAGAGAAGAAGCTT against Gpn2,0.0803 (inactive)
3,GGCCUCUUACAAAGUGAGATT against Supt7l,-0.265 (inactive)
4,GGCAGCAGCACUGAUUACUTT against Gjc2,-2.17 (active)
5,GCAUUUCUACUGGAUUGUGTT against Luc7l2,0.0609 (inactive)
6,GGAUGAGGACAAGUGCUCUTT against Agpat4,-3.47 (active)
7,CGGAGUUGGGAUUUACCAGTT against Pdia5,-0.594 (inactive)
8,GGAAAAUCAUGGGAGCCUUTT against Lpo,-0.435 (inactive)
9,GCUCUUGAAAUUUCACUCUTT against Ide,2.1 (active)
10,GGACACAACUCAUUUUCAGTT against Prg3,-1.61 (inactive)
11,GGACACCUCGAGAUUCUCUTT against Actl11,-0.186 (inactive)
12,GGCCAAAAGGUUGAGCAGUTT against Nsun2,0.311 (inactive)
13,GGACAUCAUAUUCGUUUUCTT against C130026L21Rik,1.12 (inactive)
14,GGGUUCAAAAGCCCAUAUUTT against Gm6787,0.206 (inactive)
15,GCAGGAUAUGUAAAGGUUUTT against Gimap3,-0.924 (inactive)
16,GAGGGCCAUCUCUGACAUGTT against Avp,0.369 (inactive)
17,GCAGAUGUAAAUAGCAAAATT against Apc,0.955 (inactive)
18,GGCAAACUGUCUCUUCAGATT against Pim1,-0.131 (inactive)
19,GAUGCCCAAUGUGCAAAUGTT against Defa-rs12,1.06 (inactive)
20,GCCCAAGGUGAUCAUUAUUTT against Casp1,-0.15 (inactive)
21,GGGAGACCUGCUACUAUUGTT against Gtf3c2,2.58 (active)
22,UCAGCGAGCUUUAACCUUUTT against Olfr1028,0.26 (inactive)
23,CCCUCAUAACUAAUGCUGUTT against Pip5kl1,-0.276 (inactive)
